Assay outcomes: PubChem BioAssay, several laboratories
Hits are enriched below; roughly 3% of the tested compounds scored in any of these assays.
FadD28 binding = inhibitors of FadD28 bisubstrate probe binding, primary screen, biochemical, fluorescence polarization, single point; Mycobacterium tuberculosis FadD28 fatty-acid-AMP ligase; inhibition, % at 12.5 µM; hit rate 0.22% among 360,000; in the data active = inhibition above about 8.5%, passing the limit was not always enough
GDH-TPI inh = GDH-TPI coupling enzyme inhibitors, primary screen, artefact control for M. tuberculosis FBA inhibitor project, biochemical, absorbance, full deck. AID 588335, 2011. GDH-TPI coupled enzyme counterscreen, NADH absorbance. inhibition, % at 4.8 µM. hit rate 1.2% among 360,000; in the data active = inhibition above about 30%
Mtb BioA inh = M. tuberculosis BioA enzyme inhibitors, primary screen, biochemical, plate reader, single point, HTS; 7,8-diaminopelargonic acid synthase BioA (Mycobacterium tuberculosis); purified M. tuberculosis BioA enzyme; inhibition, % at 9.99 µM; hit rate 0.096% among 360,000; in the data active = inhibition above about 40%
Mtb FBA inh = Mtb FBA enzyme inhibitors, primary screen, biochemical, fluorescence, strain H37Rv. purified M. tuberculosis FBA, fluorescence read-out. inhibition, % at 1 µM. hit rate 2.3% among 360,000; in the data active = inhibition above about 27%
Target sequence (P9WQA3 whole entry, looked up): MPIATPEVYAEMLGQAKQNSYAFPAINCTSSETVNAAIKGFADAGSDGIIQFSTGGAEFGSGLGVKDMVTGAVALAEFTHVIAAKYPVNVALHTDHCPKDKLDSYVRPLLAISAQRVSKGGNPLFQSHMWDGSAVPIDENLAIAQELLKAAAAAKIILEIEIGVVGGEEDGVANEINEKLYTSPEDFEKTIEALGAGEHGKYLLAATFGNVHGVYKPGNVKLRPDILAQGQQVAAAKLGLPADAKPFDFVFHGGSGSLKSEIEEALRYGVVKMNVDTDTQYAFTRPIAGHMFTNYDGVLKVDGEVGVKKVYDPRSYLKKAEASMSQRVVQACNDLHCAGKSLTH
Rv3671c inh = Rv3671c serine protease inhibitors, primary screen, biochemical, fluorescence polarization, M. tuberculosis H37Rv; P9WHR9; inhibition, % at 5.96 µM; hit rate 0.048% among 320,000; in the data active = inhibition above about 38%;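 also: extracellular domain of Rv3671c used as enzyme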
Target sequence (P9WHR9 whole entry, looked up, the tested form may be a part): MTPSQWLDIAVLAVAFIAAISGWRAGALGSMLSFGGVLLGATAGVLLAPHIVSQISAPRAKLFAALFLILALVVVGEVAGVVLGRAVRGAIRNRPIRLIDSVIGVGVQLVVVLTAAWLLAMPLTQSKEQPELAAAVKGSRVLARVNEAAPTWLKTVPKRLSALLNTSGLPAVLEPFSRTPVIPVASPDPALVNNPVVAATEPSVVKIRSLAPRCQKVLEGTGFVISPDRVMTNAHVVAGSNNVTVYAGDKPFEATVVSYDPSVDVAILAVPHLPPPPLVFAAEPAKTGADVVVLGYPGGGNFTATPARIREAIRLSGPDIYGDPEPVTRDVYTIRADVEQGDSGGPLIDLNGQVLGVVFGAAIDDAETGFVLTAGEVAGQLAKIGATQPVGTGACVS
Each line names hits and unclear results; the compound was inactive in the other large screens; ! = a repeat was not active.

COc1cc(/C=C(\CC(=O)O)c2nc3ccccc3s2)cc(OC)c1O	GDH-TPI inh 39 (no result: Mtb BioA inh)
O=C(Cn1c(=O)oc2cc(S(=O)(=O)N3CCCC3)ccc21)Nc1cccc(C(F)(F)F)c1	FadD28 binding 11
COc1cc(/C=C2\SC(=O)NC2=O)ccc1Oc1cnccn1	GDH-TPI inh 36 (no result: Mtb BioA inh)
COc1ccc(CCN2C(=S)N(C)C(=O)C2CC(=O)Nc2ccc(OC)cc2)cc1 (stereo unspecified)	none
Cc1ccccc1S(=O)(=O)N1[C@@H](C#N)[C@@H](c2ccc(-c3ccc(F)cc3)cc2)[C@@H]1CO	none (no result: FadD28 binding, GDH-TPI inh, Mtb FBA inh, Rv3671c inh)
COc1cc(OC)c(-c2nc3ccccc3s2)cc1OC	Mtb FBA inh active (no result: Mtb BioA inh)
COc1cccc(/C=C/C(=O)c2c(O)cc(C)oc2=O)c1O	none
Cc1cc(=O)oc2c(C(=O)/C=C/c3ccccc3)c(O)ccc12	none
C[C@@H]1CN([C@@H](C)CO)C(=O)c2cc(NC(=O)CCC(F)(F)F)ccc2O[C@@H](C)CCCCO[C@@H]1CN(C)Cc1ccc(C(F)(F)F)cc1	none (no result: FadD28 binding, GDH-TPI inh, Mtb FBA inh, Rv3671c inh)
O=C(/C=C/c1ccc(O)c(O)c1)O[C@@H]1C[C@](O)(C(=O)O)C[C@@H](O)[C@H]1O	GDH-TPI inh 49.8!
COc1ccc2nc(C)c3c(c2c1)OC(C)C3 (stereo unspecified)	none (no result: Mtb BioA inh)
CO[C@@H](CN(C)C(=O)Nc1ccc(C(F)(F)F)cc1)[C@H](C)CN(Cc1ccccc1Cl)[C@@H](C)CO	none (no result: FadD28 binding, GDH-TPI inh, Mtb FBA inh, Rv3671c inh)
O=C(N/N=C/c1ccc2c(c1)OCO2)/C(=C/c1ccc2c(c1)OCO2)NC(=O)c1ccccc1	GDH-TPI inh 54.8 (no result: Mtb BioA inh)
CCc1ccc(/C=C2\CN(CC)Cc3c2nc2ccccc2c3C(=O)O)cc1	GDH-TPI inh 44
COc1cccc(-c2ccc3c(c2)[C@@H]2[C@@H](CCN2C(=O)c2ccccn2)[C@@H](CO)N3C)c1	none (no result: FadD28 binding, GDH-TPI inh, Mtb FBA inh, Rv3671c inh)
COc1ccc(S(=O)(=O)N(C)C[C@@H]2Oc3c(NC(=O)C4CC4)cccc3C(=O)N([C@@H](C)CO)C[C@H]2C)cc1	none (no result: FadD28 binding, GDH-TPI inh, Mtb FBA inh, Rv3671c inh)
Cc1ccc(N/C=C/C(=O)c2ccc(C)cc2)cc1	none
COC(=O)c1nc(-c2ccc(C)cc2)oc1N(C)C	Mtb FBA inh 115
O=C(NN1C(=O)c2ccccc2NC12CCCCC2)c1ccccc1	none
CO[C@H]1CN(C)C(=O)c2cc(NC(C)=O)ccc2OC[C@H](C)N(C(=O)c2cnccn2)C[C@@H]1C	none (no result: FadD28 binding, GDH-TPI inh, Mtb FBA inh, Rv3671c inh)
O=C(CNC(=O)c1cccs1)N=Nc1c(O)[nH]c2ccc([N+](=O)[O-])cc12	GDH-TPI inh 34.5
O=C(/C=C/c1cccc(Cl)c1)NCc1cccs1	none (no result: Mtb BioA inh)
COC(=O)c1ccc(S(=O)(=O)N2CCCCCC2)cc1	GDH-TPI inh 47
COc1ccc(/C=N/NC(=S)NC2CCS(=O)(=O)C2)cc1OC (stereo unspecified)	GDH-TPI inh 41
COc1ccc(CCn2c(=N)c(C(=O)NCc3ccco3)cc3c(=O)n4ccccc4nc32)cc1OC	none (no result: Mtb BioA inh, Rv3671c inh)
CCN(CC)c1ccc(-c2nn3c(-c4n[nH]c5c4CCC5)nnc3s2)cc1	Mtb FBA inh 40
O=C(N/N=C/c1ccc(-c2cccc(C(F)(F)F)c2)o1)c1cccc(F)c1	GDH-TPI inh 44
O=C(N/N=C/c1ccc(O)cc1)c1ccc(COc2cc(Cl)ccc2Cl)o1	GDH-TPI inh 35
O=C(NCC[C@@H]1CC[C@H](NC(=O)C2CCCC2)[C@@H](CO)O1)c1cnccn1	none (no result: FadD28 binding, GDH-TPI inh, Mtb FBA inh, Rv3671c inh)
COc1ccccc1-c1cn(CC[C@H]2CC[C@@H](NC(=O)c3cnccn3)[C@@H](CO)O2)nn1	none (no result: FadD28 binding, GDH-TPI inh, Mtb FBA inh, Rv3671c inh)
CCCC#Cc1cnc2c(c1)C(=O)N([C@@H](C)CO)C[C@H](C)[C@@H](CN(C)C(=O)Nc1cc(F)ccc1F)O2	none (no result: FadD28 binding, GDH-TPI inh, Mtb FBA inh, Rv3671c inh)
COc1ccc(CNC(=O)Nc2ccc3c(c2)c(=O)n(C)n3Cc2cccc(C(F)(F)F)c2)cc1	Mtb FBA inh 127.7 (no result: Rv3671c inh)
CC(=C/c1ccccc1)/C=N/NC(=O)c1cnccn1	GDH-TPI inh 43
C[C@@H]1CN([C@@H](C)CO)C(=O)c2cc(NS(=O)(=O)c3cn(C)cn3)ccc2O[C@@H](C)CCCCO[C@@H]1CN(C)S(=O)(=O)c1ccc(Cl)cc1	none (no result: FadD28 binding, GDH-TPI inh, Mtb FBA inh, Rv3671c inh)
O=C(N/N=C/C(Cl)=C\c1ccccc1)c1ccco1	GDH-TPI inh 33
Cc1cc(NCCCn2ccnc2)n2c(nc3ccccc32)c1C#N	Mtb FBA inh 70 (no result: Mtb BioA inh)
CCc1nn2c(NCCCO)cc(C)nc2c1-c1ccc(F)cc1	none
CO[C@@H]1CN(C)C(=O)c2ccc(NC(=O)c3cnccn3)cc2OC[C@H](C)N(C(=O)C2CC2)C[C@H]1C	none (no result: FadD28 binding, GDH-TPI inh, Mtb FBA inh, Rv3671c inh)
C[C@H]1CN([C@@H](C)CO)S(=O)(=O)c2ccc(-c3cccc(C(=O)N(C)C)c3)cc2O[C@H]1CN(C)Cc1ccc2c(c1)OCO2	none (no result: FadD28 binding, GDH-TPI inh, Mtb FBA inh, Rv3671c inh)
CO[C@@H]1CN(C)C(=O)c2cc(NC(=O)C3CCC3)ccc2OC[C@@H](C)N(C(=O)c2ccccc2)C[C@H]1C	none (no result: FadD28 binding, GDH-TPI inh, Mtb FBA inh, Rv3671c inh)
CO[C@@H]1CN(C)C(=O)c2cc(NC(=O)c3ccc4c(c3)OCO4)ccc2OC[C@H](C)N(CCC(F)(F)F)C[C@@H]1C	none (no result: FadD28 binding, GDH-TPI inh, Mtb FBA inh, Rv3671c inh)
COC(=O)c1nc(-c2ccccc2)oc1N1CCOCC1	Mtb FBA inh 146 (no result: Mtb BioA inh)
CCCCN(CC)CCCNC(=O)c1cc2cc3ccc(OC)cc3nc2o1	GDH-TPI inh 36.5, Mtb FBA inh active
CN(C)S(=O)(=O)c1cccc(NC(=O)COC(=O)/C=C/c2ccc(Br)o2)c1	GDH-TPI inh 39
O=c1[nH]ncc(N/N=C\c2ccc(O)cc2O)c1Cl	GDH-TPI inh 38.4
COc1ccc(S(=O)(=O)Nc2ccc3c(c2)C(=O)N([C@H](C)CO)C[C@@H](C)[C@@H](CN(C)Cc2ccncc2)O3)cc1	none (no result: FadD28 binding, GDH-TPI inh, Mtb FBA inh, Rv3671c inh)
O=C(C[C@@H]1CC[C@@H](NS(=O)(=O)c2ccccc2)[C@@H](CO)O1)NCc1ccccc1F	none (no result: FadD28 binding, GDH-TPI inh, Mtb FBA inh, Rv3671c inh)
CC(C)(C)S(=O)(=O)c1cnc2c(S(=O)(=O)c3ccccc3)cnn2c1N	none (no result: Mtb BioA inh)
C[C@@H]1CN([C@@H](C)CO)C(=O)c2cc(C#Cc3cccnc3)cnc2O[C@@H]1CN(C)C(=O)CC1CC1	none (no result: FadD28 binding, GDH-TPI inh, Mtb FBA inh, Rv3671c inh)
O=[N+]([O-])c1ccc(Cl)c(-c2ccc(/C=N/n3cnnc3)o2)c1	GDH-TPI inh 53
O=C(NCc1ccc(F)cc1)Nc1cccc(Cl)c1	none (no result: Mtb BioA inh)
CCN(CC)c1ccc2cc(-c3nc4ccccc4[nH]3)c(=O)oc2c1	none
C=C(C)Cn1c2ccc(NC(=O)NCCc3ccccc3)cc2c(=O)n1C	Mtb FBA inh 170.0 (no result: Rv3671c inh)
O=Cc1ccc(OC(=O)C2CC(=O)N(c3ccc(F)cc3)C2)cc1 (stereo unspecified)	GDH-TPI inh 31
O=C(c1ccc(C(F)(F)F)cc1)n1ccc(-c2cccs2)n1	none (no result: Mtb BioA inh)
Cc1noc(C)c1NC(=O)N(C)C[C@H]1Oc2ccc(NS(=O)(=O)c3c(C)noc3C)cc2C(=O)N([C@@H](C)CO)C[C@H]1C	none (no result: FadD28 binding, GDH-TPI inh, Mtb FBA inh, Rv3671c inh)
c1ccn2c(c1)nc1c2nc2ccccn21	Mtb FBA inh active
COc1ccc(/C=C2\SC(=O)N(CCNC(=O)C3CC4C=CC3C4)C2=O)cc1 (stereo unspecified)	none (no result: Mtb BioA inh)
